# Cav3 T inh: inhibitors of human Cav3.2 T-type calcium channel; Cav3.2-expressing cells, Fluo-4 calcium fluorescence FDSS; active compounds read low; AID 449739; 4% of 100,000 active; B-score at 10 µM; O95180;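 active = single-dose well whose peak fluorescence ratio is a statistical outlier from its plate by either plate-standardised score or position-corrected B-score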
# Target sequence (O95180 whole entry, looked up): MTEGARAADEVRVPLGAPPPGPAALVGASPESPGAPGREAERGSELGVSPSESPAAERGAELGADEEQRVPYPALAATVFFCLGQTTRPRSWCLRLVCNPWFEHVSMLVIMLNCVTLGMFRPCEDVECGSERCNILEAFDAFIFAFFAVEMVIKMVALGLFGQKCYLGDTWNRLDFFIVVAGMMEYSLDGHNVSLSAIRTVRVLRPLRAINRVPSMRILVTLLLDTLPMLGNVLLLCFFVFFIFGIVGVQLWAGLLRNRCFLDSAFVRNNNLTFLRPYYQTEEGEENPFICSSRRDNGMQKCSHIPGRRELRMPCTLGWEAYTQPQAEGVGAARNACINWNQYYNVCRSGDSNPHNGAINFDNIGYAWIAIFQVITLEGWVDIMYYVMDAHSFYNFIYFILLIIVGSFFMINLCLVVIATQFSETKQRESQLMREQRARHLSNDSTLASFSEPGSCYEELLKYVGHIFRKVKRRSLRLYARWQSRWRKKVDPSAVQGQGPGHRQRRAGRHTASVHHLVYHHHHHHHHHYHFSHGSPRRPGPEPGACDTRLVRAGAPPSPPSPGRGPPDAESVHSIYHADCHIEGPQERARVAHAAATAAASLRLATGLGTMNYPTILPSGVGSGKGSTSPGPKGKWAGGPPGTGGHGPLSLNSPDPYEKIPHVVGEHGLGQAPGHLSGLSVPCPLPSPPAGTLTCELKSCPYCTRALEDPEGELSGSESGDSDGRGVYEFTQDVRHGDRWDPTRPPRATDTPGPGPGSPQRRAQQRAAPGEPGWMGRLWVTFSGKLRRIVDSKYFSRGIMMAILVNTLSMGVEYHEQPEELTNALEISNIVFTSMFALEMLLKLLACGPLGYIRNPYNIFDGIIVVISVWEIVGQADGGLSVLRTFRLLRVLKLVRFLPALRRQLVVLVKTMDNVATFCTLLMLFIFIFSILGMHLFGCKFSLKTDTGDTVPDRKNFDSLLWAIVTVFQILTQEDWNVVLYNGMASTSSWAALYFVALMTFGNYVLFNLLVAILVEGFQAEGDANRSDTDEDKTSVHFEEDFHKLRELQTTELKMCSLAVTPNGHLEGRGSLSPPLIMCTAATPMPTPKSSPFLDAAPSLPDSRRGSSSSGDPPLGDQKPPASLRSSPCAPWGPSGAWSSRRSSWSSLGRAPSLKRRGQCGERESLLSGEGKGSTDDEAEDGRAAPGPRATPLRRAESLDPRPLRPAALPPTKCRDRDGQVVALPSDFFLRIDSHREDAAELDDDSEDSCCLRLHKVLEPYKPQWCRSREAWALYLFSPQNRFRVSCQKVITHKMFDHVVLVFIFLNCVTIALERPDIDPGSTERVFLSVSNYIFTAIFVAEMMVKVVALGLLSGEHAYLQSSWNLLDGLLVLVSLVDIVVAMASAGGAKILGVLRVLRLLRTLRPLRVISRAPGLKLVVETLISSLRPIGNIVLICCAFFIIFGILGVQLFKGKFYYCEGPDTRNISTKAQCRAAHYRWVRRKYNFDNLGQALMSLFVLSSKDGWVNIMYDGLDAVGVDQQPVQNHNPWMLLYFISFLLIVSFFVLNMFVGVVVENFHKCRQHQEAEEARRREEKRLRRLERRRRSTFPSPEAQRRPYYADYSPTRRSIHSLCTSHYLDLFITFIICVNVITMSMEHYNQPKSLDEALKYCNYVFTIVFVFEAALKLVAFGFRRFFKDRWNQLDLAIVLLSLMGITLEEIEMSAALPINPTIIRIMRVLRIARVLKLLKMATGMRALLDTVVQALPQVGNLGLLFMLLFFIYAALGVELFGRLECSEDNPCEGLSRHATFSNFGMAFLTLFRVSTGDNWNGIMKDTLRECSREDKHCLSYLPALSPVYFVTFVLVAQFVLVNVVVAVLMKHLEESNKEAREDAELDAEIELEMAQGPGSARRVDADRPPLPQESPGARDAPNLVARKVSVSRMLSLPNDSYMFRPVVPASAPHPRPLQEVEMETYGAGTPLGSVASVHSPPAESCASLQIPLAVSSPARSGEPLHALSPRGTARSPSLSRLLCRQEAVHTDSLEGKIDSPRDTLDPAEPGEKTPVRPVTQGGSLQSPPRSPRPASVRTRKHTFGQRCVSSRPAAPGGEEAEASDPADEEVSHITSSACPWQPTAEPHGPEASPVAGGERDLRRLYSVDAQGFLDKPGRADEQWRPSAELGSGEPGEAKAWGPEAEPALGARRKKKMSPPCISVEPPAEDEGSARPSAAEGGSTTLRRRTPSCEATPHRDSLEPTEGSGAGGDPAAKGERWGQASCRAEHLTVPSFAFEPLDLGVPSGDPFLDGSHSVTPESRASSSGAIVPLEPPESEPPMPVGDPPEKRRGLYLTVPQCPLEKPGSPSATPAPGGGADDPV
# hDAT+cocaine: changed human dopamine transporter uptake under cocaine IC80 | 1.3% of 110,000 active | LLC-PK1 hDAT cells, [14C]-dopamine uptake with cocaine IC80; actives deviate in either direction | Q01959 | B-score at 10 µM;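 active = Z score or B-score, a plate-position-corrected score, falls beyond the plate's 99.7% confidence bounds, in either direction; inactive = both scores lie inside the 99.7% bounds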;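 note: scored against the spread of the other compound wells on the same plate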
# PLK1 kinase inh: PLK1 (human) kinase inhibition | 0.53% of 97,000 active | inhibition, % at 10 µM | P53350 | recombinant PLK1 kinase, TR-FRET peptide phosphorylation;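 active = inhibition of 50% or more in the single-concentration screen; inactive = inhibition below 50%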;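 note: 0% = DMSO max control and 100% = H-89 dihydrochloride min control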
# SDO1 yeast rescue: sdo1-depleted yeast growth rescue; S. cerevisiae sdo1-depleted JHY4D growth rescue, OD600 30 h; active compounds read high; pdr5 snq2 efflux-pump mutant strain; z-score at 10 µM; 0.21% of 140,000 active; AID 817;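 active = z-score above 3 at both the 24 hr and the 30 hr optical density reads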;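 note: z-score against mean and SD of all compound wells on the same plate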
# PLK1 PBD inh: blocks phosphopeptide binding to human Plk1 polo box domain | P53350 | Plk1 PBD phosphopeptide binding, fluorescence polarization | inhibition, %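 (tested at about 20 µM)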 | 0.13% of 97,000 active; in the data active = inhibition above about 34%, passing the limit was not always enough
# PTK2B oligo ant: Pyk2 (human) oligomerization antagonism; 0.83% of 99,000 active; Q293 cells, Pyk2 FERM NanoBiT luminescence; active compounds read low; Q14289; z-score (the deposit names both 25 µM and 10 µM);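 active = Z-score of -3 or lower, scaled per plate to the spread of control and sample wells; inactive = z-score above -3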;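 note: negative z-score means lost luminescence so less FERM oligomerization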
# Starred values were filed as active, the others as inactive; / = not tested or not shown. Hits are enriched below; roughly 4.7% of the tested compounds scored in any of these assays.
SMILES,Cav3 T inh,hDAT+cocaine,PLK1 kinase inh,SDO1 yeast rescue,PLK1 PBD inh,PTK2B oligo ant
Cc1nc(NC(=O)CN(C)S(=O)(=O)c2ccc(Br)cc2)sc1C,-5.8*,0.031,4,-0.24,-12,-1.2
CC(=O)Nc1ccc(N2CCN(C(=O)c3cccs3)CC2)cc1,/,-8.2*,/,0.23,/,1.2
O=C1C(Nc2ccccc2)=C(N2CCCCC2)C(=O)c2ccccc21,0.6,-5*,-17,-2,-8,0.37
Cc1sc2nc(SCC(=O)NCc3ccco3)[nH]c(=O)c2c1C,-0.05,-0.03,/,1,/,/
COc1cc(NC(=O)C2COc3ccccc3O2)c(OC)cc1Cl (stereo not given),-4.5*,0.64,-8,-1.6,-2,-0.33
CC1(C)c2[nH]c3ccccc3c2C[C@H]2C(=O)N(Cc3ccccc3)C(=O)N21,-1.2,2.8*,/,/,/,/
CC(C)CCN1C(=O)c2ccc(-c3nc4ccccc4c(=O)o3)cc2C1=O,-0.38,-0.014,-18,-0.72,14,-3.3*
Cc1ccc(S(=O)(=O)N(CCCO)CC(O)CON=C2c3ccccc3-c3ccccc32)cc1 (stereo not given),/,/,/,-0.3,/,/
Cc1cc2nn(-c3cccc4ccccc34)nc2cc1NC(=O)c1cccs1,-4.3*,-0.8,-7,-1.1,-8,-1.5
Oc1ccccc1-c1nnc(COc2ccc(Cl)cc2Cl)o1,-5.9*,0.51,-1,-0.56,16,/
Cc1ccc2nc(NC(=O)Cc3cccs3)sc2c1,-3.6*,0.03,6,-0.86,6,-0.01
C=C(C)Cn1c(SCC)nc2ccccc2c1=O,-3.8,-0.81,-7,-1,17,-0.38
CC(C)n1nc(C(=O)OCC(=O)c2c[nH]c3ccccc23)c2ccccc2c1=O,0.6,0.28,1,-1,12,-3.6*
CCc1cccc(CC)c1NC(=O)COC(=O)c1cccc(-c2ccc(OC(C)=O)cc2)c1,/,/,/,-0.5,/,/
O=C(CN1CCN(c2ccccc2)CC1)Nc1cccc(C(F)(F)F)c1,1,-0.074,-17,-1.6,21,-0.15
O=C(CN1CCCC1=O)NC1C2CC3CC(C2)CC1C3 (stereo not given),/,/,/,0.59,/,/
COc1ccc2nc(NC(=O)C3CCN(S(=O)(=O)c4cccs4)CC3)sc2c1,-1.9,2.8*,6,-1.9,1,-1.3
CC(C)(C)NC(=O)CSc1nncn1NCc1ccccc1,0.67,0.15,-11,1.1,-19,0.42
COC(=O)c1ccc(-c2sc3nc(N4CCOCC4)c4c(c3c2N)CCCC4)o1,-3,0.026,-5,-0.72,-34,/
O=c1[nH]c(CSc2nnc(COc3ccccc3)n2-c2ccccc2)nc2ccccc12,-3.9*,2.4,2,-0.37,-25,-0.17
N#Cc1c(NC(=O)COC(=O)c2ccc(S(=O)(=O)N3CCCC3)cc2)sc2c1CCCCC2,/,/,/,-0.32,/,/
Cc1[nH]nc(-c2ccc(O)cc2O)c1Oc1ccccc1,-4.5*,1.3,/,-1.8,/,-2.4
CC(C)c1ccc(NC(=O)c2snc3ccc(Cl)cc23)cc1,/,/,/,-0.97,/,/
Cc1cc(C(=O)CSc2nnc(Nc3ccccc3)s2)c(C)n1CC1CCCO1 (stereo not given),-1.6,-0.35,-10,-1.1,-1,1.1
CC(C)c1[nH]nc2c1C(Cc1ccccc1)C(C#N)=C(N)O2 (stereo not given),-8.6*,1.2,-2,1.3,33,0.39
SMILES,Cav3 T inh,hDAT+cocaine,PLK1 kinase inh,SDO1 yeast rescue,PLK1 PBD inh,PTK2B oligo ant
Cc1ccc(-c2csc(NC(=O)CSC3=NCCS3)n2)cc1,0.13,0.51,1,-0.96,-7,0.61
OCCn1nc2c3ccccc3nc-2n(-c2ccccc2)c1=S,-0.22,-7.2*,-11,0.27,1,0.55
CCc1ccc(NC(=O)CSc2nnc(Cc3cccn3C)n2-c2ccc(F)cc2)cc1,-4.1*,0.031,/,-0.82,/,/
O=C(COc1ccc(-c2nnc(N3CCCCC3)c3ccccc23)cc1)N1CCCCC1,-3.5,1.3,-10,-0.74,4,-1.5
O=C(CSc1nnc(CCCN2C(=O)c3cccc4cccc(c34)C2=O)n1-c1ccccc1)N1CCN(CCO)CC1,/,/,/,0.78,/,0.33
CC(=O)NC(CCCN1C(=O)c2ccccc2C1=O)c1nnn(C)n1 (stereo not given),/,/,/,0.93,/,/
O=C(COC(=O)C1CC2C=CC1C2)Nc1cccc(S(=O)(=O)N2CCCCC2)c1 (stereo not given),/,/,/,-0.55,/,/
CCOc1ccc(N2C(=O)CC(N3CCC(NC(=O)Nc4ccccc4)CC3)C2=O)cc1 (stereo not given),1.4,-2*,-14,-0.62,-15,0.26
COc1ccc(-c2cn3c(C)c(C(=O)Nc4ccncc4)sc3n2)cc1,0.062,-0.28,8,-1.9,-3,/
Cn1c(-c2ccc3c(c2)OCO3)cnc1NCc1cccc(Cl)c1,-4.8*,0.014,24,-0.62,0,0.34
CC(C)c1cn(C2OC(COC(=O)c3ccccc3)C(OC(=O)c3ccccc3)C2OC(=O)c2ccccc2)c(=O)[nH]c1=O (stereo not given),-1,0.082,/,/,/,/
Cc1cc(C(=O)CSc2nnc(N)s2)c(C)n1CCc1ccc(Cl)cc1,-4.9*,0.27,-10,-2.1,-14,0.9
O=C(NCc1ccccc1)C12CN(Cc3ccccc3)CC1C(c1cccc([N+](=O)[O-])c1)=NO2 (stereo not given),-3.4*,-0.013,-15,0.35,1,/
COC(=O)c1ccc([C@H]2C=C(C(=O)O)O[C@@H](OCc3ccc(CO)cc3)C2)cc1,0.15,-0.16,/,/,/,/
COc1ccccc1N1CCN(C(=O)C2c3ccccc3Oc3ccccc32)CC1,-5.8*,-0.073,-4,-1.9,15,-1.3
Cc1csc(NC(=O)CSc2nnc(Cc3cccn3C)n2-c2ccc(F)cc2)n1,-5.8*,-0.19,-1,-0.67,-13,/
C=CCn1c(=O)c2c3c(sc2n2c(Nc4ccc(OC)cc4)nnc12)CCCC3,-0.83,-0.39,-7,-2,9,-2.2
O=C(Nc1cccc(Cl)c1)N1CCN2C(=O)c3ccccc3C12c1ccccc1 (stereo not given),-6.6*,-2.4,-7,-0.99,-6,-3.2*
Cc1ccc(C(=O)OCC(=O)Nc2sc3c(c2C#N)CCCC3)cc1NC(=O)c1ccco1,-1,0.32,-28,-0.38,1,-0.87
CCC1(C)OC(=O)NN(c2ccc(C)cc2)C1(C)O (stereo not given),/,/,/,-0.17,/,/
O=C(Nc1ccc(NC(=S)NC(=O)c2cccs2)cc1)c1ccccc1,/,/,/,0.47,/,/
O=C(N[C@@H](Cc1ccccc1)C(=O)OCc1ccccc1)c1nc[nH]c1C(=O)NCc1ccccc1,0.036,1.6*,/,/,/,/
COc1ccc(C)cc1NC(=O)CNC(=O)Cn1ccc2ccccc2c1=O,0.1,-9*,-13,-0.23,14,0.09
O=C(NC1(C(F)(F)F)NC(=O)N(c2ccc(F)cc2)C1=O)c1cccs1 (stereo not given),/,/,/,0.35,/,/
